Laboratory results published in the supplement of paper PMC10849652.
The full data set covers some 7,900 targets. This sample favours those with a hit. About 0.6% of all pairs of compound and target were hits.

What was measured:
Experiment in all cases: log2 fold change, soluble protein after heating vs DMSO (PISA); higher = thermal stabilisation; K562 cells, 10 uM, 30 min; active = over 0.2 and 3.5 SD of the protein, either way, in both replicates (recomputed)
[1] = compound: CS(=O)(=O)c1ccc(-c2cnc(N)c(C(=O)Nc3ccccc3)n2)cc1
Outline: (§1)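 Soluble protein was defined as the supernatant after 21,000xg for 90 min. It came from K562 cells at 2×10^6 cells/mL given 10 μM compound for 30 min, heated in aliquots for 3 min across 48°C-58°C, pooled, and extracted in PBS with 0.5% NP-40 at 4°C, and was quantified by TMTpro 16plex LC-MS/MS with equalised channel sums. Thermal stability against control samples, from duplicates, is reported as log2 fold change.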

crizotinib = compound: C[C@@H](Oc1cc(-c2cnn(C3CCNCC3)c2)cnc1N)c1c(Cl)ccc(F)c1Cl [crizotinib]
Outline: as §1

[2] = compound: C[C@@H]1COCCN1C2=NC(=NC(=C2)C3(CC3)S(=O)(=O)C)C4=C5C=CNC5=CC=C4
Outline: as §1

[3] = compound: C[C@H](C1=CC=C(C=C1)C(=O)NC2=C3C=CNC3=NC=C2)N
Outline: as §1

duvelisib = compound: C[C@H](Nc1ncnc2nc[nH]c12)c1cc2cccc(Cl)c2c(=O)n1-c1ccccc1 [duvelisib]
Outline: as §1

gandotinib = compound: Cc1cc(Nc2cc(CN3CCOCC3)c3nc(C)c(Cc4ccc(Cl)cc4F)n3n2)n[nH]1 [gandotinib]
Outline: as §1

tozasertib = compound: Cc1cc(Nc2cc(N3CCN(C)CC3)nc(Sc3ccc(NC(=O)C4CC4)cc3)n2)n[nH]1 [tozasertib]
Outline: as §1

[4] = compound: Cc1cc(SCc2sc(-c3ccc(C(F)(F)F)cc3)nc2C)ccc1OCC(=O)O
Outline: as §1

doramapimod = compound: Cc1ccc(-n2nc(C(C)(C)C)cc2NC(=O)Nc2ccc(OCCN3CCOCC3)c3ccccc23)cc1 [doramapimod]
Outline: as §1

ispinesib = compound: Cc1ccc(C(=O)N(CCCN)[C@@H](c2nc3cc(Cl)ccc3c(=O)n2Cc2ccccc2)C(C)C)cc1 [ispinesib]
Outline: as §1

bafetinib = compound: Cc1ccc(NC(=O)c2ccc(CN3CC[C@H](N(C)C)C3)c(C(F)(F)F)c2)cc1Nc1nccc(-c2cncnc2)n1 [bafetinib]
Outline: as §1

[5] = compound: Cc1cccc(CC(=O)N2CCc3c2ccc(-c2cn(C)c4ncnc(N)c24)c3F)n1
Outline: as §1

nilotinib = compound: Cc1cn(-c2cc(NC(=O)c3ccc(C)c(Nc4nccc(-c5cccnc5)n4)c3)cc(C(F)(F)F)c2)cn1 [nilotinib]
Outline: as §1

[6] = compound: Cc1nc(Nc2n[nH]c3c2CN(C(=O)N[C@H](CN(C)C)c2ccccc2)C3(C)C)c2sccc2n1
Outline: as §1

dasatinib = compound: Cc1nc(Nc2ncc(C(=O)Nc3c(C)cccc3Cl)s2)cc(N2CCN(CCO)CC2)n1 [dasatinib]
Outline: as §1

[7] = compound: Cc1ncc(-c2ccnc(Nc3ccc(S(C)(=O)=O)cc3)n2)n1C(C)C
Outline: as §1

[8] = compound: Cn1cc(-c2ccc3c(c2)CCN3C(=O)Cc2cccc(C(F)(F)F)c2)c2c(N)ncnc21
Outline: as §1

[9] = compound: Cn1cc(-c2ccc3nnc(C(F)(F)c4ccc5ncccc5c4)n3n2)cn1
Outline: as §1

tipifarnib = compound: Cn1cncc1[C@@](N)(c1ccc(Cl)cc1)c1ccc2c(c1)c(-c1cccc(Cl)c1)cc(=O)n2C [tipifarnib]
Outline: as §1

mubritinib = compound: FC(F)(F)c1ccc(/C=C/c2nc(COc3ccc(CCCCn4ccnn4)cc3)co2)cc1 [mubritinib]
Outline: as §1

Measured: log2 fold change

GTF2B (UniProt Q00403)
Sequence of UniProt Q00403 (Q00403 whole entry, looked up): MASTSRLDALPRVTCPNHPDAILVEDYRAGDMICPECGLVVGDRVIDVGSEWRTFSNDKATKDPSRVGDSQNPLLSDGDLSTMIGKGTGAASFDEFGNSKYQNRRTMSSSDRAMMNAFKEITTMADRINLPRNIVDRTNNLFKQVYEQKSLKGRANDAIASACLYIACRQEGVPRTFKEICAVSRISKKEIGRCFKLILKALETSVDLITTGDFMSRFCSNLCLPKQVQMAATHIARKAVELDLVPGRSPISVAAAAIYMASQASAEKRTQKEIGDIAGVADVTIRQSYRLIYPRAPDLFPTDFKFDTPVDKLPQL
inactive: [1] -0.007 | crizotinib -0.044 | [2] 0.115 | [3] 0.001 | duvelisib 0.121 | gandotinib -0.146 | tozasertib 0.102 | [4] 0.127 | doramapimod -0.044 | ispinesib -0.091 | bafetinib -0.005 | [5] 0.139 | nilotinib -0.134 | [6] -0.13 | dasatinib -0.247 | [7] 0.006 | [8] 0.031 | [9] 0.102 | tipifarnib -0.082 | mubritinib 0.007

HDDC2 (UniProt Q7Z4H3)
Sequence of UniProt Q7Z4H3 (Q7Z4H3 whole entry, looked up): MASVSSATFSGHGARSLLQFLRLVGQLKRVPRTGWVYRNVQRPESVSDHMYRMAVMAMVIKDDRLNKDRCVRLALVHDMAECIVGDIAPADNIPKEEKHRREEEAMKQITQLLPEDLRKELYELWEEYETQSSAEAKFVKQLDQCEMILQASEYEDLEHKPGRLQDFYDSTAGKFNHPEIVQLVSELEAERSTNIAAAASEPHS
inactive: [1] 0.044 | crizotinib -0.058 | [2] 0.106 | [3] -0.103 | duvelisib 0.04 | gandotinib 0.032 | tozasertib 0.026 | [4] 0.024 | doramapimod 0.031 | ispinesib 0.228 | bafetinib -0.015 | [5] 0.039 | nilotinib 0.057 | [6] -0.005 | dasatinib -0.01 | [7] -0.003 | [8] 0.069 | [9] -0.008 | tipifarnib -0.091 | mubritinib 0.043

FBXO7 (UniProt Q9Y3I1)
Sequence of UniProt Q9Y3I1 (Q9Y3I1 whole entry, looked up): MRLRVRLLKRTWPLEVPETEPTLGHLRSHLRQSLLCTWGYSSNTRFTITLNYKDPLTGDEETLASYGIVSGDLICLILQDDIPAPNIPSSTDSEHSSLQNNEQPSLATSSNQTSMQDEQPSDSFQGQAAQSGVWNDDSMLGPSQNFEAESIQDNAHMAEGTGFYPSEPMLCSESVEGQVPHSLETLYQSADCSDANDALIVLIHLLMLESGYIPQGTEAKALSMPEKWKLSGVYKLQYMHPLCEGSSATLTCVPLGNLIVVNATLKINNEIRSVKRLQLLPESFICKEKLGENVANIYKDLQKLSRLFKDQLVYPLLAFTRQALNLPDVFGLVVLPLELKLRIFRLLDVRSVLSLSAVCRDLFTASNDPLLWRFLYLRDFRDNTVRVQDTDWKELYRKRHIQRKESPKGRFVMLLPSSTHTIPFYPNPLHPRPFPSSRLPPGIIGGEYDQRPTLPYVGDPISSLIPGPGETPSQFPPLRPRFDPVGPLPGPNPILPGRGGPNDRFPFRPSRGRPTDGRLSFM
inactive: [1] 0.038 | crizotinib 0.041 | [2] 0.061 | [3] -0.023 | duvelisib 0.015 | gandotinib -0.194 | tozasertib -0.018 | [4] 0.083 | doramapimod -0.029 | ispinesib 0.098 | bafetinib -0.026 | [5] -0.006 | nilotinib 0.003 | [6] 0.059 | dasatinib -0.102 | [7] 0 | [8] 0.065 | [9] -0.002 | tipifarnib 0.072 | mubritinib 0.07

IGF2BP2 (UniProt Q9Y6M1)
inactive: [1] 0.009 | crizotinib -0.062 | [2] -0.186 | duvelisib -0.161 | gandotinib 0.139 | tozasertib 0.012 | [4] 0.158 | doramapimod 0.288 | ispinesib -0.182 | bafetinib 0.121 | [5] 0.004 | nilotinib -0.058 | [6] -0.018 | dasatinib 0.038 | [7] -0.039 | [8] -0.228 | [9] -0.191 | tipifarnib 0.069 | mubritinib -0.071
active: [3] 0.531

GNAS (UniProt Q5JWF2)
inactive: [1] 0.049 | crizotinib 0.047 | [2] 0.039 | [3] -0.031 | duvelisib 0.07 | gandotinib -0.034 | tozasertib -0.026 | [4] 0.003 | doramapimod 0.007 | ispinesib -0.141 | bafetinib 0.129 | [5] -0.001 | nilotinib 0.103 | [6] -0.02 | dasatinib 0.064 | [7] 0.005 | [8] 0.029 | [9] 0.031 | tipifarnib 0.005 | mubritinib -0.035

GNB2 (UniProt P62879)
Sequence of UniProt P62879 (P62879 whole entry, looked up): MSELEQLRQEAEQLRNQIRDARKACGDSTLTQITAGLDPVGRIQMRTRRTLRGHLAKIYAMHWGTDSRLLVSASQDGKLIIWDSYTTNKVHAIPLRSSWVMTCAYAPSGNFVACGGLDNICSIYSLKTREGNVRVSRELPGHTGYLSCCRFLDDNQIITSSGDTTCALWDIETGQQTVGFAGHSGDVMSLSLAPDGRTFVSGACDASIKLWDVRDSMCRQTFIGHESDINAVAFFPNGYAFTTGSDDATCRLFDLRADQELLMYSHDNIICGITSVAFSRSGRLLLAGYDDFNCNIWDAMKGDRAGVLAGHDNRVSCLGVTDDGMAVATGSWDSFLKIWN
inactive: [1] 0.084 | crizotinib 0.134 | [2] 0.024 | [3] -0.13 | duvelisib 0.046 | gandotinib -0.095 | tozasertib 0.017 | [4] 0 | doramapimod 0.009 | ispinesib 0.062 | bafetinib 0.12 | [5] -0.002 | nilotinib 0.077 | [6] -0.018 | dasatinib 0.057 | [7] -0.012 | [8] 0.028 | [9] -0.032 | tipifarnib 0.003 | mubritinib -0.028

GLRX3 (UniProt O76003)
Sequence of UniProt O76003 (O76003 whole entry, looked up): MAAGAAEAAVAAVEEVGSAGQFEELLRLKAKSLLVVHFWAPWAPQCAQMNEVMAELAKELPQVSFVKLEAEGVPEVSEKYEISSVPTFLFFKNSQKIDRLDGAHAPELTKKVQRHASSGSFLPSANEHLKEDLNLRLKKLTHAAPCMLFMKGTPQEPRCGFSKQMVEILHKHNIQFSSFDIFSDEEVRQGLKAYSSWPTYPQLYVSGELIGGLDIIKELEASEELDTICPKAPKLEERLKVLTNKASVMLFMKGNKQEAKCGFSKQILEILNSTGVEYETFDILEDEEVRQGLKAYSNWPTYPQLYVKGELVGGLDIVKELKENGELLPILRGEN
inactive: [1] 0.03 | crizotinib 0.098 | [2] 0.06 | [3] -0.068 | duvelisib 0.043 | gandotinib -0.094 | tozasertib 0.077 | [4] 0.041 | doramapimod -0.075 | ispinesib 0.068 | bafetinib -0.04 | [5] 0.025 | nilotinib -0.048 | [6] -0.022 | dasatinib -0.054 | [7] 0.015 | [8] -0.015 | [9] -0.014 | tipifarnib -0.082 | mubritinib -0.004

HAX1 (UniProt O00165)
inactive: [1] 0.02 | crizotinib -0.235 | [2] -0.043 | [3] 0.16 | duvelisib -0.062 | gandotinib -0.174 | tozasertib -0.071 | [4] 0.014 | doramapimod 0.035 | bafetinib -0.103 | [5] 0.029 | nilotinib -0.113 | [6] -0.174 | dasatinib -0.044 | [7] 0.069 | [8] -0.028 | [9] -0.068 | tipifarnib -0.112 | mubritinib 0.001
active: ispinesib -0.59

GSTP1 (UniProt P09211)
Sequence of UniProt P09211 (P09211 whole entry, looked up): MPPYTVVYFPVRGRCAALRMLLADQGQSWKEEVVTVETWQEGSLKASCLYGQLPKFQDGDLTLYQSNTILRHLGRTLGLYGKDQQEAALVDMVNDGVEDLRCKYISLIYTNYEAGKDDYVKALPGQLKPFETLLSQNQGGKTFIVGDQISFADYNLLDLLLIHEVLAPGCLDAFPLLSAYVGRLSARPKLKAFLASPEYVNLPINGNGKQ
inactive: [1] 0.023 | crizotinib 0.038 | [2] 0.033 | [3] -0.067 | duvelisib 0.037 | gandotinib -0.005 | tozasertib -0.008 | [4] 0 | doramapimod -0.019 | ispinesib 0.058 | bafetinib -0.061 | [5] -0.021 | nilotinib -0.018 | [6] -0.017 | dasatinib -0.014 | [7] 0.007 | [8] 0.032 | [9] 0.038 | tipifarnib -0.007 | mubritinib 0.038

GLS isoform 3 (UniProt O94925)
active: mubritinib -0.492
inactive: [1] 0.038 | crizotinib 0.021 | [2] 0.256 | [3] -0.007 | duvelisib 0.077 | gandotinib -0.264 | tozasertib 0.014 | [4] 0.064 | doramapimod 0.023 | ispinesib 0.219 | bafetinib 0.045 | [5] 0.028 | nilotinib -0.238 | [6] -0.162 | dasatinib -0.282 | [7] 0.046 | [8] -0.097 | [9] 0.114 | tipifarnib -0.208

HHEX (UniProt Q03014)
Sequence of UniProt Q03014 (Q03014 whole entry, looked up): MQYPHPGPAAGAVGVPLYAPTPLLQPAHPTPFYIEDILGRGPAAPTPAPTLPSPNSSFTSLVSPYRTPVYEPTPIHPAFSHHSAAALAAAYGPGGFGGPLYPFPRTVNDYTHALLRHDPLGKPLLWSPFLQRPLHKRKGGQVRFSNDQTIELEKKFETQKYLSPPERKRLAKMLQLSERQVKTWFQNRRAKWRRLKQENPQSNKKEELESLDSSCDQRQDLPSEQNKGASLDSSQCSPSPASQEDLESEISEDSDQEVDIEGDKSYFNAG
inactive: [1] -0.014 | crizotinib -0.027 | [2] -0.104 | [3] 0.49 | duvelisib -0.072 | gandotinib -0.042 | tozasertib -0.019 | [4] 0.021 | doramapimod 0.05 | ispinesib -0.128 | bafetinib -0.039 | [5] -0.024 | nilotinib -0.033 | [6] -0.056 | dasatinib 0.04 | [7] 0.008 | [8] 0.373 | [9] 0.044 | tipifarnib -0.012 | mubritinib 0.066

GUK1 isoform 2 (UniProt Q16774)
Sequence of UniProt Q16774 (Q16774 whole entry, looked up): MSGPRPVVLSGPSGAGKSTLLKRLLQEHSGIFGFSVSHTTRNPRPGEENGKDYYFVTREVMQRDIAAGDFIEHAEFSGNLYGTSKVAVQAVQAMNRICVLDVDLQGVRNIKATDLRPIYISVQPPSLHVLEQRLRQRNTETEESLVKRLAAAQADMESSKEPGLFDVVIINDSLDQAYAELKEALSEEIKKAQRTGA
active: mubritinib 0.397
inactive: [1] 0.13 | crizotinib -0.007 | [2] 0.161 | [3] 0.049 | duvelisib 0.123 | gandotinib -0.03 | tozasertib 0.018 | [4] 0.102 | doramapimod -0.004 | ispinesib 0.012 | bafetinib 0.134 | [5] 0.053 | nilotinib 0.226 | [6] -0.056 | dasatinib -0.109 | [7] 0.054 | [8] 0.058 | [9] -0.007 | tipifarnib -0.15

HECTD1 (UniProt Q9ULT8)
Sequence of UniProt Q9ULT8 (Q9ULT8 whole entry, looked up): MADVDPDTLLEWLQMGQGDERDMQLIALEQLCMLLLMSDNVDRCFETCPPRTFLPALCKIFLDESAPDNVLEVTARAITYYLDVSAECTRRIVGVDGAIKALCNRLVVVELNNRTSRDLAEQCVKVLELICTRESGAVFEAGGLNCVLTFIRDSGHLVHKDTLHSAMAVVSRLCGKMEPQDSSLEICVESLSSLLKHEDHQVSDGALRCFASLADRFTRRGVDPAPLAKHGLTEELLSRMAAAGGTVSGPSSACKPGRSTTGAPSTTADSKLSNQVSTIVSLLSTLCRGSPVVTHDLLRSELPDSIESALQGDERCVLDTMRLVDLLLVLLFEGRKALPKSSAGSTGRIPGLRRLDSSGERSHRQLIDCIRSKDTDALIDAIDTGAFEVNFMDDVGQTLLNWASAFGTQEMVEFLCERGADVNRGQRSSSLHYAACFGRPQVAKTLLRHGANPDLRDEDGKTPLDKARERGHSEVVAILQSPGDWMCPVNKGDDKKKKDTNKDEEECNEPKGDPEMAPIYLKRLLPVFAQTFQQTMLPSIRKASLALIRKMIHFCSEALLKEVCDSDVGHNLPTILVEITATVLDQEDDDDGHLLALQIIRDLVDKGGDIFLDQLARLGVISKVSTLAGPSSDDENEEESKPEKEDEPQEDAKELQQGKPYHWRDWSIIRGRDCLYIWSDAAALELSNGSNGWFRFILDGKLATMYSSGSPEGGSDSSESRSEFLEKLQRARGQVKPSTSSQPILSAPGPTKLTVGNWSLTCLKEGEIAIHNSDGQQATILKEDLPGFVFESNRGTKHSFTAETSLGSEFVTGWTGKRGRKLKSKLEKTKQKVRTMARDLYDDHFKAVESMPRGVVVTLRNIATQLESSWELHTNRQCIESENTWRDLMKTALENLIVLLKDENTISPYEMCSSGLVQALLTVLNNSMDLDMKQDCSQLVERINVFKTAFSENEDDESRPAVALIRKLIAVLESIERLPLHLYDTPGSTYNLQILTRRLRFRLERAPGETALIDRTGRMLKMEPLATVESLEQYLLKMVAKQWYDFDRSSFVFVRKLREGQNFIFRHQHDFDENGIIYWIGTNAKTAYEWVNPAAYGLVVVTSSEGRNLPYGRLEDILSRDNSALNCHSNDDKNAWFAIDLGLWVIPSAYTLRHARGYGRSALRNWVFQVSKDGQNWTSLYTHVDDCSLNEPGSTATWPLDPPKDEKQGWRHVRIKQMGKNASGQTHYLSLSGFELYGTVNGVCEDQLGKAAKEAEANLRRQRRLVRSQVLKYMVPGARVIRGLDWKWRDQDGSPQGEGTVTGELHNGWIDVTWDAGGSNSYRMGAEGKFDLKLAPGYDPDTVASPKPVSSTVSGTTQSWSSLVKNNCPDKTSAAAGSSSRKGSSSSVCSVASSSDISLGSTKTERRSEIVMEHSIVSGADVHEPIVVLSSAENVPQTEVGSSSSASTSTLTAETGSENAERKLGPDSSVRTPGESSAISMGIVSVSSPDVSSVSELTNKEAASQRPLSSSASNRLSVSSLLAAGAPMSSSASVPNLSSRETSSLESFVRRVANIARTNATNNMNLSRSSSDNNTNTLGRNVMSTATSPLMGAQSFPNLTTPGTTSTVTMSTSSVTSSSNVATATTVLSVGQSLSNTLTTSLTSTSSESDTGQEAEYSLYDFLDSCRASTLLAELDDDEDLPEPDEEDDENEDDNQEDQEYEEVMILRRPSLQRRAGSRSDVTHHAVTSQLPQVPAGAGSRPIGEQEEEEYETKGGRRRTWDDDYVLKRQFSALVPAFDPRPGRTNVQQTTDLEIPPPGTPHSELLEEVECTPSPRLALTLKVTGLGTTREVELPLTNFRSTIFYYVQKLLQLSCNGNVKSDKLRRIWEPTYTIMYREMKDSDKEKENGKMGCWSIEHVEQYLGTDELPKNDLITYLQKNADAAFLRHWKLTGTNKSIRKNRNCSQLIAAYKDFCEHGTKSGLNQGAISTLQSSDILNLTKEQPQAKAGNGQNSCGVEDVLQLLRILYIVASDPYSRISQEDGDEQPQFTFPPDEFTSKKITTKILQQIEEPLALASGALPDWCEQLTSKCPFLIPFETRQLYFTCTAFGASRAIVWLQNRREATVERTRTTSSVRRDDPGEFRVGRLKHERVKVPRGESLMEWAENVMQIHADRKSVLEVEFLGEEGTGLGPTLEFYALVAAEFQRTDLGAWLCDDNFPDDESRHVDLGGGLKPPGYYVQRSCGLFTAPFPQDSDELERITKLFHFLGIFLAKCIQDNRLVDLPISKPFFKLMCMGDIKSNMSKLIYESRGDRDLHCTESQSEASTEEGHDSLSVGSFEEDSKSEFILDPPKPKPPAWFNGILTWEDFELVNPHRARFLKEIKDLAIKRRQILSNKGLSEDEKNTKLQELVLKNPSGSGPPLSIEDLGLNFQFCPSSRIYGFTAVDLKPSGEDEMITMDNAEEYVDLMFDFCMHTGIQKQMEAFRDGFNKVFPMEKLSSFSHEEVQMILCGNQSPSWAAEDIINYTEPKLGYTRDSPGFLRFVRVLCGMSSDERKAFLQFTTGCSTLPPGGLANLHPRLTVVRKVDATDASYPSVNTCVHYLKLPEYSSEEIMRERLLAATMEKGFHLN
inactive: [1] -0.034 | crizotinib 0.084 | [2] 0.129 | [3] 0.072 | duvelisib -0.091 | gandotinib -0.062 | tozasertib 0.002 | [4] 0.06 | doramapimod -0.062 | ispinesib -0.126 | bafetinib 0.025 | [5] 0.029 | nilotinib -0.111 | [6] -0.141 | dasatinib -0.104 | [7] -0.022 | [8] -0.058 | [9] -0.032 | tipifarnib -0.088 | mubritinib -0.144
